# SARS PLpro yeast = SARS-CoV PLP inhibition in yeast; S. cerevisiae expressing SARS-CoV PLpro, growth rescue; Potency, µM (titrated, usually from 32.9 µM), usual class: activators; 330,000 tested, 0.19% active; calls by dose curve; further: nearly all actives have a fitted effect of over 55% in size
# Pf growth 96h = P. falciparum growth inhibition at 96 hour, primary screen for plastid delayed-death inhibitors; P. falciparum luciferase reporter growth, 96 h; Potency, µM (series often up to 28.7 µM), actives largely listed as inhibitors; 320,000 tested, 6.9% active
#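 P. falciparum expressing integrated firefly luciferase, in erythrocytes at 2% hematocrit, 0.05% parasitemia, incubated with compounds 96 h at 37 C, 5% CO2. Growth inhibition read as loss of luminescence; two-generation exposure targets delayed-death apicoplast inhibitors.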
# Pf growth 48h = inhibits P. falciparum growth in the first generation, 48 h. 310,000 tested, 5.9% active. P. falciparum luciferase growth in erythrocytes, 48 h. Potency, µM (top dose mostly 28.7 µM), usual class: inhibitors
#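 Here the parasites carry a stable luciferase gene and grow inside erythrocytes in Albumax-based RPMI medium with compound for one erythrocytic cycle. Activity is scored as loss of luminescent signal.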
# NS1 inh = inhibitors of influenza NS1 protein function. Potency, µM (titrated, usually from 46.1 µM). 270,000 tested, 0.4% active; calls by dose curve; further: actives are rising curves; nearly all actives have a fitted effect of over 50% in size
#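 Recovery from NS1-induced slow growth read by OD600 in budding yeast switched to galactose assay medium (pH 6.0, -URA) at 1:100 dilution. Compound 23 nl per well; the matching strain lacking NS1 serves as control.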
# Numbers stand for hits; . = inactive; ? = inconclusive; / = no result shown. Compounds with a hit are over-represented: about 10% of the library has one in this group of screens. Unless noted, the call rests on the fitted dose curve; in most records, active means well fitted inhibition curve with a large enough effect; inconclusive means small, poorly fitted or top-dose-only effect, or another doubt; inactive means no such curve, though single readings can be large or run the other way.
SMILES,SARS PLpro yeast,Pf growth 96h,Pf growth 48h,NS1 inh
CC(C)CCNC(=O)C1CCN(S(=O)(=O)c2ccc3c(c2)CC(C)N3C(=O)C2CCC2)CC1 (stereo unspecified),.,?,15µM,.
CC1c2ccsc2CCN1S(=O)(=O)c1ccccc1 (stereo unspecified),.,.,.,.
O=C(Nc1ccccc1N1CCCCC1)C1CCN(S(=O)(=O)c2cccc(C(F)(F)F)c2)CC1,.,?,8.28µM,/
CC(C)C(=O)NC(Nc1cc(C(F)(F)F)ccc1Cl)C(Cl)(Cl)Cl (stereo unspecified),.,13µM,?,.
Nc1ccc(Sc2ccc([N+](=O)[O-])cc2)cc1,.,11.7µM,.,/
CC(C)C(=O)N1CCN(c2ccc(NC(=S)NC(=O)c3cc4ccccc4o3)cc2)CC1,.,5.22µM,.,.
CC1CCCC(C)N1C(=O)CSc1nc2ncnc(N)c2[nH]1 (stereo unspecified),.,0.74µM,.,.
CN1CCN(C(=O)c2ccc(N(Cc3ccc(Cl)cc3)S(C)(=O)=O)cc2)CC1,.,?,.,.
COc1cc(OC)cc(OCC(O)Cn2cnc(-c3ccccc3)c2)c1 (stereo unspecified),.,.,13.1µM,.
COc1cccc(-c2csc(N3CCN(C(=S)Nc4ccccc4)CC3)n2)c1,.,?,?,.
Cc1ccc(-c2nnc(Nc3ccc(CC(N)=O)cc3)c3ccccc23)cc1S(=O)(=O)NCCO,.,.,6.57µM,.
CCN(CC)S(=O)(=O)c1ccc(N2CCCC2)c(NC(=O)Cc2cc(OC)c(OC)c(OC)c2)c1,.,?,7.4µM,.
Cc1ccccc1NC(=O)COC(=O)c1cc(S(=O)(=O)N2CCOCC2)ccc1C,.,.,?,/
O=c1[nH]c(-c2ccccc2)nnc1-c1ccccc1,.,.,.,.
Cc1cccc(N2CCN(C(=O)c3ccccc3SCC(=O)N3CCCC3)CC2)c1C,.,?,?,/
Cc1ccsc1CN(C)C(=O)CN1C(=O)NC2(CCCCC2C)C1=O (stereo unspecified),.,?,.,/
Cc1ccccc1N=C(NOCc1ccccc1)c1nonc1N,.,?,?,.
CCc1ccc2n(-c3ccc(OC)cc3)c([S-])c(C(=O)Nc3cc(C)cc(C)c3)[n+]2c1,.,8.3µM,13µM,.
Cn1nnnc1SCC(=O)Nc1ccccc1-c1ccccc1,.,?,.,.
Cc1cccc(NC(=S)Nc2cccc(C)n2)n1,.,13µM,?,.
CCCn1c(C(CO)Nc2nc(-c3cccc(Br)c3)cs2)nc2ccccc21 (stereo unspecified),.,5.9µM,?,.
Cc1ccc(-c2nnn(CC(=O)N(c3ccccc3)C(C(=O)NCC3CCCO3)c3ccc(Cl)cc3)n2)cc1 (stereo unspecified),.,8.3µM,?,.
CC(NCc1ccncc1)C12CC3CC(CC(C3)C1)C2 (stereo unspecified),.,.,?,.
CN(C(=O)COC(=O)c1ccc2ccccc2n1)C1CCCCC1,.,/,/,/
COc1ccc(C#Cc2c(-c3ccccc3)n(C)c3ccccc23)cc1,.,/,/,/
SMILES,SARS PLpro yeast,Pf growth 96h,Pf growth 48h,NS1 inh
O=C(NCCCCc1ccccc1)Nc1ccc(F)cc1F,.,?,.,.
Cc1ccccc1OCC(O)CN(Cc1ccccc1O)C1CCCCC1 (stereo unspecified),.,0.19µM,0.23µM,/
COc1ccc(OC)c(CN2CCC(CO)(CCOc3ccccc3)CC2)c1,.,.,13.1µM,.
O=C(C1=C[C@H](C2CC2)C[C@H](OCCCCO)O1)N1CCN(Cc2ccc3c(c2)OCO3)CC1,.,?,?,.
Cc1ccc(NC2CCCN(C(=O)c3ccccn3)C2)cc1C (stereo unspecified),.,13µM,.,.
COc1cccc(NC(=O)CSc2nnc(-c3cc(C)n(-c4ccccc4)c3C)o2)c1,.,10µM,.,.
COc1cc(OC)cc(C(=O)NCC(=O)Nc2ccc(-c3ccccc3)cc2)c1,.,.,.,.
CCCC(=O)N(c1ccc(C(=O)O)cc1)c1nc(-c2ccccc2)c(C)s1,.,.,?,.
COc1ccc(NC(=S)NCc2ccc3c(c2)OCO3)cc1,.,1.65µM,.,/
CCCOc1ccc(-c2nnc(-c3ccco3)o2)cc1,.,12µM,.,.
O=C(CCc1ccccc1)NCCc1ccc(F)cc1,.,.,.,.
O=C(Nc1cccc(Cl)c1)Nc1ccccc1-n1ccnc1,.,12µM,?,.

# Compound activity as filed in PubChem BioAssay.
